Compounds with a hit are over-represented: about 2.4% of the library has one in this group of screens.
D2 ag-1: human D2 receptor agonism in beta-arrestin assay. DiscoveRx PathHunter D2 beta-arrestin, luminescence, 90 min; 100% = 57 uM dopamine signal. P14416. 360,000 compounds, 0.084% hits. activation, % (test concentration not listed); in the data active means activation above about 40%; inconclusive means between about 15% and that limit
Target sequence (P14416 whole entry, looked up): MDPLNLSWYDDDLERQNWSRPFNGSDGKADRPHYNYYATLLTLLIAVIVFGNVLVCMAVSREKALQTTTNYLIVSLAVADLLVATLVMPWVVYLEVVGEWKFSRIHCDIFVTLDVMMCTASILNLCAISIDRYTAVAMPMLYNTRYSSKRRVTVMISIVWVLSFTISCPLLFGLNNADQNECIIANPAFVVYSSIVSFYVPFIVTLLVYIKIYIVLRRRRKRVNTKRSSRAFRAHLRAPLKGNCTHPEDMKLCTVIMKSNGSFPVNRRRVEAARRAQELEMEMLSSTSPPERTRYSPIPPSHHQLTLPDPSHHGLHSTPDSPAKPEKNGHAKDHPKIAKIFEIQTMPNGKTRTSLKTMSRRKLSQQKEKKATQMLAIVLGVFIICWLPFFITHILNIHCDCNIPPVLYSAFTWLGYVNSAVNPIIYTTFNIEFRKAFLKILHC
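DiscoveRx PathHunter D2 beta-arrestin cells (2,100/well) attached overnight, then compound-stimulated 90 min at 37 C in HBSS/10 mM HEPES/0.1% Tween-20 buffer; beta-galactosidase complementation read by luminescence after 1 h at ambient temperature. Dopamine 57 uM final (EC100) as control.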
D2 antag: D2 dopamine receptor (human) antagonism | P14416 | HEK293 TREx D2 cells, calcium flux, dopamine EC80 | inhibition, % at 10 µM | 340,000 compounds, 2% hits; in the data active means inhibition above about 30%; inactive means below that, where a call was filed; further: 0% is about no effect
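Calcium mobilization kinetics were recorded at 1 s intervals in tetracycline-induced HEK293 T-REx D2 cells, first for 180 s after compound addition and then 180 s after EC80 dopamine.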
D2 PAM-1: positively modulates the human D2 dopamine receptor allosterically | HEK293 T-REx D2, calcium flux, EC20 dopamine potentiation | potentiation, % at 10 µM | 340,000 compounds, 0.34% hits;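 active means potentiation over 3 SD above the plate norm, cut at about 30% in these data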; further: 0% is about no effect
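Potentiation of an EC20 dopamine calcium response is measured in a force-coupled, tetracycline-inducible Hek293 Trex D2 line. Compound-only kinetic reads over 180 s flag agonists before dopamine addition.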
D2 PAM-2: positive allosteric modulators of human D2 dopamine receptor. P14416. DiscoveRx D2 beta-arrestin cells, luminescence, 90 min; 100% = 57 uM dopamine signal. potentiation, % (no concentration beside the values). 360,000 compounds, 0.23% hits. AID 624464; in the data active means potentiation above about 50%; inconclusive means mostly about 30% to 49%
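PathHunter D2 cells, attached overnight at 37 deg C, received compound in DMSO plus dopamine at EC20 (50 nM final) for 90 min at 37 deg C. Beta-arrestin recruitment was read as luminescence after 1 h with detection reagent at ambient temperature.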
D2 ag-2: agonists of human D2 dopamine receptor | HEK293 T-REx D2 cells, calcium flux agonist mode | activation, % at 2 µM | 340,000 compounds, 0.53% hits | AID 485358;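 active means activation over 3 SD above normal in the single-dose calcium agonist read, cut at about 30% in these data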; further: 0% is about no effect
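In this primary screen, compounds producing a positive calcium signal within 180 s of addition to tetracycline-induced, force-coupled HEK293 Trex D2 cells are flagged; cells are dye-loaded with a no-wash calcium kit beforehand.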
* hit, by the source's call; ? = inconclusive; nt = not tested or not shown; ! = a repeat was not active.

SMILES	D2 ag-1	D2 antag	D2 PAM-1	D2 PAM-2	D2 ag-2
CCC(C)N1C(=O)NC(=O)C2(Cc3c(ccc4ccccc34)N(C)C2)C1=O (stereo not given)	8	-27	10	77*	-1
O=C(Nc1ccc2c(c1)OCCO2)c1cccn(Cc2cccc([N+](=O)[O-])c2)c1=O	nt	nt	-7	nt	7
c1ccc2c(c1)Nc1ccccc1S2	?	-13	4	68*	2
CCCC(CCC)C(=O)OC[N+](C)(C)CCOC(=O)C(O)(c1ccccc1)C1CCCC1 (stereo not given)	-5	39*	-4	-11	-1
CC1(C)CSC(Nc2ccc(F)c(Cl)c2)=N1	-1	12	32*	13	0
COc1ccccc1-c1nn2c(=O)cc(CN3CCN(C(=O)COc4ccccc4Cl)CC3)nc2s1	nt	nt	-10	nt	0
Cc1ccc(Cn2cccc(C(=O)Nc3cc([N+](=O)[O-])ccc3C)c2=O)cc1	nt	nt	-7	nt	-2
CCOc1ccc(C2C(C#N)=C(N)Oc3c2c(=O)oc2ccccc32)cc1 (stereo not given)	-3	31*	-4	-11	-1
COc1ccc(OCC(=O)N2CCN(Cc3cc(=O)n4nc(-c5ccccc5C)sc4n3)CC2)cc1	nt	nt	15	nt	0
CN1C(=O)N(C)C(=O)C2(Cc3ccccc3N3CCCC32)C1=O (stereo not given)	0	-11	-5	-3	1
Cc1ccc(CN2C3CCCC2CC(NC(=S)NCc2ccccc2)C3)cc1 (stereo not given)	-1	104*	-30	-2	1
Cc1cccc2sc(NC(=O)c3cccn(Cc4ccccc4)c3=O)nc12	nt	nt	9	nt	2
CCOc1ccccc1NC(=O)c1cccn(Cc2ccccc2C)c1=O	nt	nt	12	nt	1
Cc1cccc(NC2=NCCCS2)c1C	2	38*	-10	-6	0
COc1ccccc1N1CCN(Cc2ccc(SC)cc2)CC1	-3	79*	-21	-82	-1
COCCCn1c(N)c(C(=O)OC(C)COC)c2nc3ccccc3nc21 (stereo not given)	-4	43*	-2	-11	-1
Cc1ccc(S(=O)(=O)N(c2cc(Cl)c(O)c(Cl)c2)P(=O)(OC(C)C)OC(C)C)cc1	3	5	31*	-8	0
Clc1cccc(N2CCNCC2)c1	-4	35*	-21	-33	1
CN1C[C@H](CNC(=O)OCc2ccccc2)C[C@@H]2c3cccc4c3c(cn4C)C[C@H]21	3	78*	-28	-26	11
O=C1NC(=O)N(c2ccccc2F)C(=O)/C1=C/c1ccc(Sc2nc3ccccc3[nH]2)o1	-5	44*	10	-6	19
C=CCn1c(O)c(C(C)=NCCN2CCOCC2)c(=O)[nH]c1=O	1	39*	-5	-3	1
CCn1cc(C(=O)O)c(=O)c2ccc(C)nc21	-6	41*!	4	-6	0
O=C(Nc1ccc(Br)cc1C(=O)c1ccccc1Cl)c1ccc(Br)cc1	nt	nt	3	nt	-1
COc1ccc(C(C)=O)cc1CN1CC=C(c2ccccc2)CC1	-1	78*	-27	-10	3
CC[C@H]1C2C[C@H]3[C@@H]4N(C)c5ccccc5C45C[C@H](C2[C@H]5O)N3[C@@H]1O (stereo not given in full)	-2	36*	-10	-26	1
SMILES	D2 ag-1	D2 antag	D2 PAM-1	D2 PAM-2	D2 ag-2
CN1/C(=C\C=C\C2=[N+](C)c3ccc4ccccc4c3C2(C)C)C(C)(C)c2ccccc21	nt	39*	27	nt	2
NS(=O)(=O)OC(CCc1ccccc1)C(Cl)(Cl)Cl (stereo not given)	1	38*	7	0	2
CCCC1=Nc2cc(C(=O)NCCCN(CC)CC)ccc2Sc2ccccc21	nt	nt	-13	nt	1
COc1cccc(C(c2nnnn2-c2ccc3c(c2)OCCO3)N2CCC(n3c(=O)[nH]c4ccccc43)CC2)c1OC (stereo not given)	4	nt	nt	?	nt
Cc1ccc(-n2c(/C=C/c3cccc4ccccc34)nc3ccccc3c2=O)cc1	nt	nt	-10	nt	0
COc1cc(C(c2c(O)c3ccccc3oc2=O)c2c(C)n(C)n(-c3ccccc3)c2=O)ccc1OCC(=O)O (stereo not given)	nt	nt	-1	nt	0
CCNC(=O)NC(=O)C(C)OC(=O)c1c(C)nn(Cc2ccccc2Cl)c1Cl (stereo not given)	0	5	-5	-10	-1
N#CC(Br)Br	-3	-5	-10	-11	1
Cc1ccc2c(c1)C1CN(C)CCC1N2C(=O)/C=C/c1ccc2c(c1)OCO2 (stereo not given)	-2	21	-10	-11	0

High-throughput results as filed in PubChem BioAssay.
